Reference: PubChem BioAssay AID652010 (The Scripps Research Institute Molecular Screening Center, 2013)
Screen size: about 370,000 compounds; about 4,100 (1.1%) were called active.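 How the source made its calls: active means inhibition above the mean over all tested compounds plus 3 SD (cut at about 3.6% in these data); inactive means the rest.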 The entries come from a sample that favours actives as a whole.

Assay: DAX1 (NR0B1) inhibitors on StAR promoter, primary screen, cell-based, luminescence, SF-1 (NR5A1), full-length DAX-1 (AID 652010);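 further: 0% = DAX-1 cells with DMSO and 100% = cells lacking DAX-1 with DMSO; higher inhibition means more luminescence from relief of DAX-1 repression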
Conditions: HEK293T StAR-luciferase reporter, SF-1/DAX-1 repression relief; at 6.8 µM; active compounds read high

Compound	inhibition
Cc1cc(C)c2c(c1)NP(=S)(c1ccccc1)N2 (stereo not given)	4.45% (active)
Cc1c(Oc2cc(NN3CCCCC3)c([N+](=O)[O-])cc2[N+](=O)[O-])cccc1[N+](=O)[O-]	0.11% (inactive)
CCOc1cccc(=NC2CCCCC2)c2c(C)[nH]c(C)c12	-0.76% (inactive)
COc1ccc2c(c1)NP(=S)(c1ccccc1)N2 (stereo not given)	6.3% (active)
Cc1ccccc1CCC[C@@H](CC1CCCCC1)CN(C)C(=O)Oc1ccccc1	-0.86% (inactive)
CC(=O)N1CN2CN(C(C)=O)CC(C(=O)c3ccc(Br)cc3)(C2)C1	0.07% (inactive)
COP(=O)(Sc1ccccc1)C(Cc1ccccc1)NC(=O)OCc1ccccc1 (stereo not given)	-2.01% (inactive)
c1cncc(CNC2=NCCC2)c1	0.16% (inactive)
C[C@]12CCC3C(CC[C@H]4[C@H](O)[C@H](O)CC[C@]34C)C1CCC2=O (stereo not given in full)	-0.89% (inactive)
Cc1nc2nc(C)c(CCC(=O)N3CCC4(CC3)OCCO4)c(C)n2n1	0.57% (inactive)
